A short description of experiment [1]: CCTE_Shafer_MEA_acute_burst_duration_mean: CCTE's Neural Acute Assay for Mean Burst Duration, Shafer Lab (AID 2284014).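 Note: hits are decreases in mean burst duration relative to DMSO controls.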 The method in brief: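 Read-out is the per-well percent change in mean burst duration (first to last spike within a single-electrode burst) between 40-min recordings before and after compound. Cultures were primary rat cortical neurons on MEAs, dosed at 0.03-40 uM on DIV 13 or 15.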

Experiment [2] can be described thus: CCTE_Shafer_MEA_acute_per_burst_spike_number_mean: CCTE's Neural Acute Assay for Average Number of Spikes Per Burst, Shafer Lab (AID 2284015).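 Note: hits are decreases in mean spikes per burst versus baseline.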 The method in brief:
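We recorded spontaneous network firing of rat cortical neurons for 40 min before and 40 min during exposure to compound at 0.03-40 uM, at 37 C. Spikes were detected adaptively at 8x rms noise, and the change in average spikes per burst was fitted against DMSO.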

Experiment [3] can be described thus: CCTE_Shafer_MEA_acute_interburst_interval_mean: CCTE's Neural Acute Assay for Mean Interburst Interval, Shafer Lab (AID 2284016).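 Note: percent change of mean interburst interval versus each well's own pre-dose baseline; curves fitted for decrease in interburst interval relative to DMSO.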 The procedure, abridged:
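MEA recording of spontaneous network bursting in primary rat cortical cultures; mean interburst interval was compared before and after a 40-min compound exposure (0.03-40 uM) and expressed as percent change, relative to DMSO.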

Experiment [4] in a line: CCTE_Shafer_MEA_acute_burst_percentage_mean: CCTE's Neural Acute Assay for Percentage of Spikes in a Burst, Shafer Lab (AID 2284017).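 For AC50: curve fitted for loss of signal so potency reflects decreased burst percentage.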 The procedure, abridged:
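Compounds were tested at 0.03-40 uM on primary rat cortical neuron networks grown over microelectrodes, with at least three wells per compound. Spontaneous firing was recorded for 40 min before and 40 min after dosing, and the change in burst percentage was computed per well.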

Experiment [5] in a line: CCTE_Shafer_MEA_acute_burst_percentage_std: CCTE's Neural Acute Assay for Standard Deviation of Burst Percentage, Shafer Lab (AID 2284018).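 Note: fitted in the negative direction so actives lower burst percentage SD.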 The procedure, abridged:
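Value is percent change from baseline in the across-electrode SD of spikes-in-bursts percentage, wells with >/= 10 active electrodes. Acute 40-min exposure to 0.03-40 uM on DIV 13 or 15 rat cortical cultures, recorded at 37 C after 40-min baseline.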

Experiment [6] is described as follows: CCTE_Shafer_MEA_acute_per_network_burst_spike_number_mean: CCTE's Neural Acute Assay for Average Number of Spikes in a Network Burst, Shafer Lab (AID 2284019).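 For AC50: curve fitted for loss of signal so actives reduce spikes per network burst.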 The method in brief:
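Read-out is mean spike count per network burst, taken as percent change between a 40-min pre-exposure and a 40-min post-exposure recording per well. Rat primary cortical neurons on MEAs at 37 C, DIV 13 or 15; compounds at 0.03-40 uM.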

Experiment [7] in a line: CCTE_Shafer_MEA_acute_per_network_burst_spike_number_std: CCTE's Neural Acute Assay for Standard Deviation of Number of Spikes in a Network Burst, Shafer Lab (AID 2284020).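 Note: fitted for decrease in spike-number SD versus DMSO so actives lower it.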 The method in brief: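 Spontaneous network activity of primary rat cortical neurons is recorded extracellularly before and after a 40-min compound exposure (0.03-40 uM) at 37 C. The endpoint is the well's percent change in burst spike-number SD.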

Experiment [8] can be described thus: CCTE_Shafer_MEA_acute_per_network_burst_electrodes_number_mean: CCTE's Neural Acute Assay for Mean Number of Electrodes in a Network Burst, Shafer Lab (AID 2284021).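 Note: curves fitted for decreases only so hits reduce electrodes per burst.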 The method in brief:
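Primary rat cortical networks, mwMEA, 37 C. 20 min stabilization, 40 min baseline, compound 0.03-40 uM, 40 min re-record. Wells need >=10 active electrodes; percent change per well, negative fitting direction.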

The nature of experiment [9]: CCTE_Shafer_MEA_acute_cross_correlation_area: CCTE's Neural Acute Assay for Area of Cross Correlation, Shafer Lab (AID 2284024).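 For outcome: rat primary cortical neuron networks on 48-well MEA at DIV 13 or 15 with 40 min exposure.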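 Note: area under pooled inter-electrode spike cross-correlation near zero lag as percent change from own baseline; curves fitted for loss of cross-correlation area so actives lower synchrony.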 The procedure, abridged: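 Plates equilibrated 20 min at 37 C, then 40 min baseline was recorded, compound was added (0.03-40 uM), and a further 40 min was recorded. Wells needed ≥10 active electrodes (≥5 spikes/min) on exposure day.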
Experiment [10] in a line: CCTE_Shafer_MEA_acute_cross_correlation_HWHM: CCTE's Neural Acute Assay for Cross Correlation at Half Width at Half Maximum, Shafer Lab (AID 2284026).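 Note: percent change per well from pre-dose baseline in spike cross-correlogram half width; hits are a decrease in cross-correlogram half width relative to DMSO.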 The method in brief: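 Rat cortical neuron cultures on microelectrode arrays were equilibrated 20 min at 37 C, recorded 40 min at baseline, then 40 min after compound addition (0.03-40 uM, ≥3 wells). Spikes were detected at 8x rms noise after 300-5000 Hz band-pass filtering.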

Experiment [11] is described as follows: CCTE_Shafer_MEA_acute_synchrony_index: CCTE's Neural Acute Assay for Synchrony, Shafer Lab (AID 2284027).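 Note: network synchrony index of spontaneous spiking in primary rat cortical neurons on MEAs; fitted for loss of signal so actives lower synchrony relative to DMSO.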 The procedure, abridged: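 Primary rat cortical neurons on 16-electrode MEA wells were recorded 40 min at baseline (DIV 13 or 15) and 40 min after compound (0.03-40 uM) at 37 C. Synchrony index (0-1) expressed as percent change from baseline, versus DMSO.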

Experiment [12] has as its target Estrogen receptor (Homo sapiens) (UniProt P03372). As to the kind of experiment: CCTE_Deisenroth_AIME_384WELL_LUC_Active: CCTE's 384-well Estrogen Receptor Transactivation Assay with AIME metabolic competence (ERTA luciferase; metabolism positive), Deisenroth Lab (AID 2284030; active = hit-call score of the fitted dose curve at least 0.9, where 1 is the maximum). The method in brief: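 AIME metabolism-positive mode: chemicals 0.002 - 200 uM, 2 h with alginate-bound PB/BNF-induced rat S9 → medium to VM7Luc4E2 ERTA, 24 h → luciferase. Positive fit vs 17beta-estradiol; n=4 typical.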

Experiment [13] can be described thus: CCTE_Shafer_MEA_dev_firing_rate_mean: CCTE's Neural Network Formation Assay for Mean Firing Rate, Shafer Lab (AID 2284031).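 For AC50: curve fitted for loss of firing so AC50 reflects decreased mean firing rate.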 The procedure, abridged: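 Primary rat cortical neurons on 48-well, 16-electrode MEAs (PEI-coated, laminin at plating), exposed from day 0 with compound renewed at DIV 5 and 9. Spikes recorded DIV 5, 7, 9, 12; well-mean firing rate collapsed to trapezoidal AUC, loss-of-signal vs DMSO.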

Experiment [14] in a line: CCTE_Shafer_MEA_dev_per_burst_spike_percent: CCTE's Neural Network Formation Assay for Percent of Spikes in a Burst, Shafer Lab (AID 2284032).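 For AC50: fitted as a decrease in burst spike percentage below DMSO baseline.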 The method in brief:
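Rat primary cortical neurons on 16-electrode MEA wells, dosed from plating day 0 for 12 days with renewal on DIV 5 and 9; spikes-in-bursts percentage averaged over bursting electrodes, collapsed as AUC across days 5, 7, 9, 12; loss direction versus DMSO.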

A short description of experiment [15]: CCTE_Deisenroth_AIME_384WELL_CTox_Active: Cytotoxicity Assessment (CTOX) in CCTE's 384-well Estrogen Receptor Transactivation Assay with AIME metabolic competence (metabolism positive), Deisenroth Lab (AID 2284037; active = hit-call score of the fitted dose curve at least 0.9, where 1 is the maximum;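 note: chemicals first conditioned 2 h by alginate-bound induced rat liver S9 before cells; activity means signal loss indicating cell death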). The procedure, abridged:
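Cytotoxicity in VM7Luc4E2 breast cells, 24 hour, measured as protease-substrate fluorescence loss, after 2-hour metabolic conditioning with induced rat hepatic S9 in alginate microspheres. Concentrations 0.002 - 200 uM, 10 points, bidirectional fitting.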

Experiment [16] addresses Estrogen receptor (Homo sapiens) (UniProt P03372). The experiment can be described thus: CCTE_Deisenroth_AIME_384WELL_LUC_Inactive: CCTE's 384-well Estrogen Receptor Transactivation Assay without AIME metabolic competence (ERTA luciferase; metabolism negative), Deisenroth Lab (AID 2284038; active = hit-call score of the fitted dose curve at least 0.9, where 1 is the maximum;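 note: VM7Luc4E2 breast cells given medium preincubated 2 h with S9-free microspheres; hits raise estrogen receptor luciferase signal so potencies reflect agonists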). The procedure, abridged:
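Chemicals (10-point series, 0.002 - 200 uM) were incubated 2 hours with alginate-water microsphere lids lacking S9, then the conditioned medium was transferred to VM7Luc4E2 breast cells for 24 hour. Luciferase induction was read by bioluminescence, fitted upward relative to 17beta-estradiol.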

The target is the same in experiment [17]. The experiment can be described thus: CCTE_Deisenroth_AIME_96WELL_LUC_Active: CCTE's 96-well Estrogen Receptor Transactivation Assay with AIME metabolic competence (ERTA luciferase; metabolism positive), Deisenroth Lab (AID 2284023; active = hit-call score of the fitted dose curve at least 0.9, where 1 is the maximum). The procedure, abridged: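 Chemicals pre-incubated 2 h with alginate-immobilized phenobarbital/beta-naphthoflavone-induced male Sprague Dawley rat liver S9, then medium transferred to VM7Luc4E2 cells for 24 h luciferase read-out. 10-point series 0.002 - 200 uM; fitted relative to 17beta-estradiol.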

For experiment [18] the target is unchanged. The experiment can be described thus: CCTE_Deisenroth_AIME_96WELL_LUC_Inactive: CCTE's 96-well Estrogen Receptor Transactivation Assay without AIME metabolic competence (ERTA luciferase; metabolism negative), Deisenroth Lab (AID 2284025; active = hit-call score of the fitted dose curve at least 0.9, where 1 is the maximum). The procedure, abridged: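 VM7Luc4E2 breast cells, luciferase read 24 h after dosing with medium pre-incubated 2 h on alginate-water lids (metabolism negative). 10-point series 0.002–200 uM, single technical replicate, n≥4; fit relative to 17beta-estradiol.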

Each structure is given as a SMILES string. Several values for one entry are separate records, joined by “and”; a condition that tells them apart may be missing. Equal values may be shown once. Records with an inconclusive call do not appear. Some compounds were tested as several samples or in several runs, with calls that do not always agree. Activity calls are given as the source filed them. Rule for the calls, unless noted: active = hit-call score of the fitted dose curve at least 0.9, where 1 is the maximum; inactive = score below 0.9.

Sequence of Estrogen receptor (Homo sapiens) (P03372 whole entry, looked up): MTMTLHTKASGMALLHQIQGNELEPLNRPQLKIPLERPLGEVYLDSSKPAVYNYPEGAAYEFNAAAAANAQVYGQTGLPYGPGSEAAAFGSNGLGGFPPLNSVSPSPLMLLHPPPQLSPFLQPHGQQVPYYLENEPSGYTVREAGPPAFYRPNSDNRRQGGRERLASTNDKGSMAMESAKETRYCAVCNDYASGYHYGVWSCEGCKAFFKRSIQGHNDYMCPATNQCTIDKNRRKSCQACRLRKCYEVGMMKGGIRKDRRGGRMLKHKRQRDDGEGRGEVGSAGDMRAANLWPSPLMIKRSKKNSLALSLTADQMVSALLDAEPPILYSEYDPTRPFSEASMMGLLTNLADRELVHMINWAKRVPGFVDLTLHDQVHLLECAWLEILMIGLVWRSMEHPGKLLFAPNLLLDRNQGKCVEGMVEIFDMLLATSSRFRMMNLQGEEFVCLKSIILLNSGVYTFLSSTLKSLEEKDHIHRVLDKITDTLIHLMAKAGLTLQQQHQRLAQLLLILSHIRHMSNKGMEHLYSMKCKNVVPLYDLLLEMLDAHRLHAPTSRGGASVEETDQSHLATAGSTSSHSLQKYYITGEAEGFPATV

Turning to `COc1ccc(O)c(C(C)(C)C)c1`, the AC50 (as a rule, the concentration giving half of the maximal activity seen) in [1] is 4.04 µM (active); in experiment [2] it was 15 µM (active) and 185 nM (active); in experiment [3], 31.9 µM (active); in experiment [4], 15 µM (active) and 1.45 µM (active) and 32.8 µM (active); in [6], 0.144 µM (active); in experiment [7], 0.0903 µM (active). The AC50 in [8] was 0.449 µM (active); in experiment [9] it was 0.0444 µM (active); in experiment [10], 15 µM (active) and 2.79 µM (active) and 32.2 µM (active); in [11], 15 µM (active) and 3.93 µM (active) and 33 µM (active). The outcome in [1], in [2], in [3], in experiment [5], in [6] and in experiment [7] was inactive. Further, the molecule was classed as inactive in experiment [8], in [9], in experiment [12], in [13], in [14] and in [15]. For the same molecule, in experiment [16], the call was inactive.
For `Clc1ccc(C(Cl)(Cl)Cl)cc1`, the result in experiment [1], in experiment [2], in [3], in [4], in [5] and in experiment [6] was inactive. Besides, the call in [7], in experiment [8], in [9], in [10], in experiment [11] and in [12] was inactive. The molecule was classed as inactive in [15] and in experiment [16].
Turning to `c1ccc(-c2ccccc2)cc1`, the molecule was called inactive in experiment [1], in experiment [2], in [3], in experiment [5], in [6] and in [7]. Besides, the outcome in experiment [8], in experiment [9], in [18], in experiment [10], in experiment [11] and in experiment [15] was inactive. Further, in experiment [16], the outcome was inactive. The figures for the AC50 in experiment [4], in experiment [17] and in experiment [12] were 33.1 µM (active), 77.8 µM (active) and 88 µM (active), respectively.
Consider `CCC(C)(c1ccc(O)cc1)c1ccc(O)cc1`, for which the result in experiment [1], in experiment [2], in [3], in [4], in experiment [5] and in experiment [6] was inactive. The outcome in [7], in experiment [8], in experiment [9], in [10], in [11] and in experiment [13] was inactive. The outcome in [14] was inactive. Further, the AC50 was 0.927 µM (active) in [12], 164 µM (active) in experiment [15] and 0.206 µM (active) in experiment [16].
For `CO/C=C(/C(=O)OC)c1ccccc1COc1cccc(C(F)(F)F)n1`, the molecule was called inactive in experiment [1], in experiment [2], in experiment [5], in experiment [6], in experiment [7] and in experiment [8]. In addition, the AC50 in [3] was 5 µM (active); in experiment [4] it was 5.12 µM (active); in experiment [9], 0.313 µM (active); in experiment [10] it was 5.05 µM (active); in [11], 5.76 µM (active); in experiment [13] it was 272 nM (active) and 453 nM (active). Besides, the AC50 in [14] was 822 nM (active) and 381 nM (active).
As for `CCCCCCCCCc1ccc(O)cc1`, the AC50 is 20 µM (active) in experiment [1]; 11.1 µM (active) in [2]; 22.5 µM (active) in [4]; 33.7 µM (active) in [5]; 9.3 µM (active) in experiment [7]; 20 µM (active) in experiment [8]. The AC50 in [10] is 20 µM (active); in experiment [11], 20.9 µM (active); in experiment [12] it was 26.3 µM (active); in [15], 150 µM (active); in experiment [16], 24.5 µM (active). Further, the outcome in experiment [3], in experiment [6] and in [9] was inactive.
